From PubChem BioAssay (NCATS) come the findings set out here.

Several values for one entry are separate records, joined by “and”; a condition that tells them apart may be missing. Equal values may be shown once. Results filed as inconclusive are left out. Unmarked numbers belong to inactive results. Activity calls are given as the source filed them. Calls come from the whole dose curve; as a rule, active = well fitted activation curve with a large enough effect; inconclusive = small, poorly fitted or top-dose-only effect; inactive = no such curve, though single readings can be large or run the other way. Starred links: 1 amine or outer side, 2 acyl side, 3 side chain; linkers in the order of their positions; H or OH if unused. Positions of bridges follow the written chain, without caps; N, C: chain ends. Non-standard residues stand in square brackets, D forms with d. Residues, ends and D or L forms follow the SMILES beside them. Chains are numbered I, II in the order given. Actinocin(9to1) = Cc1c2oc3c(C)ccc(C(=O)[*:1])c3nc-2c(C(=O)[*:2])c(N)c1=O; NMeV = CN[C@H](C(=O)O)C(C)C; Sar = CNCC(=O)O
Potency is the fitted concentration of half-maximal effect.

This experiment deals with Cellular tumor antigen p53 (Homo sapiens) (UniProt P04637). As to the kind of experiment: Primary qHTS for small molecule compounds that upregulate eGFP-tagged delta133p53alpha (in N-terminal) cells. (AID 2060322).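 For activation: series mostly up to about 56 µM; 0% = DMSO vehicle and 100% = reference activator.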 Note: nearly all actives have a fitted effect of over 75% in size. Conditions: NCI-H358 eGFP-delta133p53alpha fluorescence, 24 h; activation: stronger effect = higher value. The method, boiled down: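 NCI-H358 cells pre-induced 24 h with 10 ng/ml doxycycline for eGFP-delta133p53alpha, plated dox-free and exposed 24 h at 37C to titrated compounds. Fixed, Hoechst-stained; gated GFP peak intensity by laser scanning cytometry, normalized to DMSO (0%) and 57.5 uM 5-azacytidine (100%).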
Cellular tumor antigen p53 (Homo sapiens), sequence (P04637 whole entry, looked up): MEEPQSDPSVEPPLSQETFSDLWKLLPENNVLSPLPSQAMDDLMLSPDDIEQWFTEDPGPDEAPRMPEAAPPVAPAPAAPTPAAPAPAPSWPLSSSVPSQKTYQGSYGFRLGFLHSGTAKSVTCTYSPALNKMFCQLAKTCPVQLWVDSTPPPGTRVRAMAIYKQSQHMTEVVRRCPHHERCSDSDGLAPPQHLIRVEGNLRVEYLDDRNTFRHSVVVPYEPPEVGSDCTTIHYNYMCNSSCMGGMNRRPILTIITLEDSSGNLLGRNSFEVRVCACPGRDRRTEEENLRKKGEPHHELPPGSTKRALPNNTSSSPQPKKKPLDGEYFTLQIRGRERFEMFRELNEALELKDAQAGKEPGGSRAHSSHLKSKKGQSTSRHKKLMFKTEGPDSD
In general terms: Quantitative high-throughput screening tests each substance at several concentrations.
In the case of `CN(C)[C@@H]1C(=O)C(C(N)=O)=C(O)[C@@]2(O)C(=O)C3=C(O)c4c(O)cccc4C[C@H]3C[C@@H]12`, the Potency is 17.4 µM (active).

Take `C[C@H](O)C(=O)Nc1c(I)c(C(=O)NC(CO)CO)c(I)c(C(=O)NC(CO)CO)c1I`: the activation was 10.9%.

In the case of `Cc1sccc1Br`, the activation is 7.53%.

Regarding `CN/C(=C\[N+](=O)[O-])NCCSCc1csc(CN(C)C)n1`, the activation is -0.837%.

Take `CC(=O)O[C@]1(C(C)=O)CC[C@H]2[C@@H]3C=C(Cl)C4=CC(=O)CC[C@]4(C)[C@H]3CC[C@@]21C`: the activation was -6.69%.

Turning to `Cc1ncc(CSSCc2cnc(C)c(O)c2CO)c(CO)c1O`, the activation was -22%.

Turning to `FC1(F)C(F)(F)C(F)(F)C2(F)C(F)(F)C(F)(F)C(F)(F)C(F)(F)C2(F)C1(F)F` (configuration not stated), the activation is -7.34%.

`CC1(C)OC2=C(C(=O)c3ccccc3C2=O)[C@H](NCc2ccccc2)[C@H]1O`: the Potency is 24.3 µM (active).

As for `COc1cnc(NS(=O)(=O)c2ccc(N)cc2)nc1`, the activation is 2.51% and 10.3%.

As to `CC(NC(CCc1ccccc1)C(=O)O)C(=O)N1C(=O)N(C)CC1C(=O)O` (configuration not stated), the activation was -13.4%.

On to `C[C@@H]1CN(CCCn2c3ccccc3c3ccccc32)C[C@H](C)N1`, for which the activation was 16.4%.

`O=C(O)c1ccccc1C(=O)Nc1ccc(S(=O)(=O)Nc2nccs2)cc1`: the activation is 8.47%.

As to `CC(C(=O)O)c1ccc2c(c1)Cc1cccnc1O2` (configuration not stated), the activation is -30.1%.

Take `Nc1c(CC(=O)O)cccc1C(=O)c1ccc(Br)cc1`: the activation was -3.95%.

Take `O=C(/C=C/c1ccccc1)OC[C@H]1O[C@@H](OC(=O)c2cc(O)c(O)c(O)c2)[C@H](O)[C@@H](O)[C@@H]1O`: the activation is -19.1%.

`CN(C)CCOC(c1ccccc1)c1ccc(Br)cc1` (configuration not stated): the activation was -6.21%.

With `Cc1[nH]cnc1CN1CCc2c(c3ccccc3n2C)C1=O`, the activation is -13.4%.

On to `C=C1[C@H](n2cnc3c(=O)[nH]c(N)nc32)C[C@H](O)[C@H]1CO`, for which the activation was -20.5%.

`Cc1c2oc3c(C)ccc(C(=O)N[C@@H]4C(=O)N[C@H](C(C)C)C(=O)N5CCC[C@H]5C(=O)N(C)CC(=O)N(C)[C@@H](C(C)C)C(=O)O[C@@H]4C)c3nc-2c(C(=O)N[C@@H]2C(=O)N[C@H](C(C)C)C(=O)N3CCC[C@H]3C(=O)N(C)CC(=O)N(C)[C@@H](C(C)C)C(=O)O[C@@H]2C)c(N)c1=O` (I: T[dV]P[Sar][NMeV] / II: T[dV]P[Sar][NMeV]; ester I:1-I:C, II:1-II:C; linker I:N-II:N via Actinocin(9to1)): the Potency was 0.011 µM (active).

Turning to `COC(=O)N[C@H](C(=O)N1CCC[C@@H]1c1ncc(-c2ccc(-c3ccc(-c4cnc([C@@H]5CCCN5C(=O)[C@@H](NC(=O)OC)C(C)C)[nH]4)cc3)cc2)[nH]1)C(C)C`, the activation is 77.3%.

On to `C=C1CCC2[C@](C)(CO)C(O)CC[C@]2(C)C1CC=C1C(=O)OCC1O` (some centres not stated), for which the activation is -28.9%.

As to `CO[C@H]1O[C@@H]2O[C@@]3(C)CC[C@@H]4[C@@H](C)CC[C@@H]([C@H]1C)[C@@]24OO3`, the activation was 20%.

For `CC(C)(C)NC[C@H](O)COc1cccc2c1CCCC2=O`, the activation is 8.47%.

Take `NS(=O)(=O)Cc1noc2ccccc12`: the activation is 10.9%.

Regarding `COc1ccc2nc(SCc3ncc(C)c(OC)c3C)[nH]c2c1`, the activation was 7.34%.

For `CCOC(=O)/C=C(C)/C=C/C=C(C)/C=C/c1c(C)cc(OC)c(C)c1C`, the activation is 9.6%.

Regarding `Cc1c(Cl)cccc1Nc1ccccc1C(=O)O`, the activation was 8.47%.
